Assay outcomes: PubChem BioAssay, National Center for Advancing Translational Sciences (NCATS)
TDP1 cell noCPT: qHTS for Inhibitors of human tyrosyl-DNA phosphodiesterase 1 (TDP1): qHTS in cells in absence of CPT. DT40 Tdp1-/- hTDP1 cells, no CPT, ATP luminescence, 48 h. Potency, µM (doses to about 46.2 µM), for the others: at the top dose activity change, negative = growth inhibition, most hits filed as inhibitors. actives 15% (n = 420,000). AID 686978, 2013; note: potency is the fitted concentration of half-maximal effect; % is set by controls: 0 for no effect and ±100 for the full control effect; nearly all actives have a fitted effect of over 55% in size
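Readout: luminescence from CellTiter-Glo after 30 min in the dark at RT. Cells: DT40 Tdp1-/- with stable hTDP1, 400/well. Exposure: compounds alone, ≥48 hr, 37 °C.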
miR-21 act: qHTS Assay for Modulators of miRNAs and/orActivators of miR-21; HeLa miR-21 FLuc reporter, luciferase, 48 h; AID 2288, 2010; Potency, µM (highest dose often 38.3 µM), without a hit: at the highest dose activity change, positive = activation, most hits filed as activators; 340,000 tested, under 10 active;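 note: % of control where 0% means no effect; miR-21 action dims this reporter so a rising signal means less miR-21 action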
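HeLa cells stably expressing CMV-driven firefly luciferase with a downstream miR-21 binding sequence, endogenously expressing miR-21, were treated with titrations (up to about 40uM final) for 48 hours at 37 degree Celsius. Luciferase luminescence was read after lysis.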
uPA generation: qHTS for Inhibitors of Cell Surface uPA Generation. cell surface uPA generation assay, qHTS. Potency, µM (series often up to 38.3 µM), for inactives: top-dose activity change, negative = inhibition, most hits filed as inhibitors. actives 0.31% (n = 330,000). AID 540303, 2011; active = well fitted inhibition curve with a large enough effect; inconclusive = small, poorly fitted or top-dose-only effect; inactive = no such curve, though single readings can be large or run the other way; tested in mouse RAW 264.7 cells; note: potency is the fitted concentration of half-maximal effect; % is set by controls: 0 for no effect and ±100 for the full control effect; nearly all actives have a fitted effect of over 55% in size
DT40 TDP1 CPT: qHTS for Inhibitors of human tyrosyl-DNA phosphodiesterase 1 (TDP1): qHTS in cells in presence of CPT | chicken DT40 Tdp1-/-;hTDP1 cells + 20 nM CPT, ATP luminescence, 48 h | Potency, µM (titrated, usually from 46.2 µM), inactives show at the top dose activity change, negative = growth inhibition, actives largely listed as inhibitors | actives 12% (n = 420,000); note: potency is the fitted concentration of half-maximal effect; % is set by controls: 0 for no effect and ±100 for the full control effect; nearly all actives have a fitted effect of over 55% in size
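Cell growth measured by CellTiter-Glo luminescence after a minimum 48 h, 37 C compound exposure with 20 nM CPT in Tdp1-knockout DT40 cells stably expressing hTDP1, seeded 400/well; qHTS titration format.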
TDP1 block: qHTS Assay for Inhibitors of Tyrosyl-DNA Phosphodiesterase (TDP1) | Potency, µM (highest dose often 130 µM), inactives show at the top dose activity change, negative = inhibition, usual class: inhibitors | Tyrosyl-DNA phosphodiesterase 1 (Homo sapiens), Q9NUW8 | recombinant TDP1, AlphaScreen DNA substrate cleavage | actives 0.28% (n = 350,000); note: potency is the fitted concentration of half-maximal effect; % is set by controls: 0 for no effect and ±100 for the full control effect; nearly all actives have a fitted effect of over 40% in size
Target sequence (Q9NUW8 whole entry, looked up): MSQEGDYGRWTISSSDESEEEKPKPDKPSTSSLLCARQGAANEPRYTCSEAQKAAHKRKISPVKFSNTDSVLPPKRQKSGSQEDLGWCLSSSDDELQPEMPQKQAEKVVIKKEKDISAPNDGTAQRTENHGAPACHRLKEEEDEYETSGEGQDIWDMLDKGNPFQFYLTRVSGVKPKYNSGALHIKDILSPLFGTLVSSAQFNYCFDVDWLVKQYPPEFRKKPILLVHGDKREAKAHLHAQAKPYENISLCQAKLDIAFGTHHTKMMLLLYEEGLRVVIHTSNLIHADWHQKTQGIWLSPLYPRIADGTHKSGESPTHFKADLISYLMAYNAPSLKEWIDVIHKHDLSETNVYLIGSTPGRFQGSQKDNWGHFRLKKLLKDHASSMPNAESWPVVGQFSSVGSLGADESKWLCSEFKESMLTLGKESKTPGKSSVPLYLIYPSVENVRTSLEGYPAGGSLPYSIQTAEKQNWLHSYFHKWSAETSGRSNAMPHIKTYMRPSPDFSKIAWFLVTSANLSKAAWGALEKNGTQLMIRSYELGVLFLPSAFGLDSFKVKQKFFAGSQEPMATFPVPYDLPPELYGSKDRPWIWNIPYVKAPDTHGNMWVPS
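Tdp1 1 nM final; 15 min RT w/ cpd; substrate 15 nM, 5 min; beads 10 ug/ml, 10 min; AlphaScreen read. Neg ctrl: no enzyme.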
Starred values were filed as active, the others as inactive; u = inconclusive; x = not tested or not shown; [ ] = dose if it differs, or a comment. Sampled rows, rich in hits. Any-hit rate of the full collection: about 16%. Unless noted, calls come from the whole dose curve; as a rule, active = well fitted curve in the direction sought with a large enough effect; inconclusive = small, poorly fitted or top-dose-only effect, or another doubt; inactive = no such curve, though single readings can be large; an effect the other way counts as inactive or inconclusive.

SMILES	TDP1 cell noCPT	miR-21 act	uPA generation	DT40 TDP1 CPT	TDP1 block
CCN(CC)c1ncnc2c1cnn2-c1cc(Cl)ccc1C	21µM*	0%	x	21µM*	8%
COc1ccc(Nc2c3c(nc4c(-c5ccccc5)c(C)nn24)CCC3)cc1	4%	7%	1%	9%	-3%
COc1cc2nc(N3CCN(C)CC3)nc(NC3CCN(Cc4ccccc4)CC3)c2cc1OC	11µM*	x	x	11µM*	x
CC(/C=C/c1ccccc1)=N\NC(N)=S	21µM*	-10%	-6%	18µM*	9%
CC(C)n1ncc2c(C(=O)O)cc(C3CC3)nc21	4%	-3%	2%	u	6%
Cc1ccc(S(=O)(=O)Cc2ccc(C(=O)NC3CCCC3)o2)cc1	7%	-2%	4%	12%	-8%
CCCOc1ccc(N2C(=O)C3ON(c4ccccc4)C(c4ccc(O)c(OC)c4)C3C2=O)cc1 (stereo unspecified)	10%	-2%	-5%	4%	3%
CCCCCCC(O)(c1ccc(OC)cc1)C(CN1CCOCC1)c1ccccc1 (stereo unspecified)	u	25%	-11%	u	x
Cc1ccc2sc(N(CCCN(C)C)C(=O)c3ccc(Br)s3)nc2c1C	u	-2%	3%	u	6%
Fc1ccc2[nH]c3c(NCc4ccccc4)ncnc3c2c1	5.2µM*	u	-14%	5.2µM*	x
O=c1[nH]c(NCc2ccco2)nnc1Cc1ccccc1Cl	4.1µM*	19%	-9%	6.5µM*	3%
CC(C)CC1(C(=O)NCc2cc(F)cc(C(F)(F)F)c2)C=CCN1C(=O)c1ccccc1 (stereo unspecified)	29µM*	-2%	-23%	u	-3%
Cc1ccnc(NC(=O)/C=C/c2ccccc2[N+](=O)[O-])c1	x	-40%	x	x	1%
CC1(C)OC(c2ccccc2)=C/C(=C\C=N\NC(=O)c2ccncc2)O1	u	16%	5%	u	13%
C=C1C(=O)[C@]23C[C@H]1CC[C@H]2[C@]1(C)[C@@H](OC(C)=O)CC[C@@](C)(C(=O)OC)[C@H]1C[C@@H]3OC(C)=O	0.92µM*	x	x	0.58µM*	x
Cc1scc(C(=O)N/N=C/c2ccc(Cl)s2)c1C	16µM*	-76%	4%	u	-1%
CCCCN(Cc1ccco1)C(=O)c1cc2c(s1)-c1c(C)cccc1OC2	23µM*	-5%	x	u	-12%
CCN(C[C@H]1N[C@@](CC)(C(=O)OC)[C@H]2C(=O)N(Cc3ccccc3)C(=O)[C@@H]12)S(=O)(=O)c1ccc(C(C)(C)C)cc1	23µM*	x	-9%	13µM*	-1%
COCCNC(=O)CSc1cc(-c2ccccc2)c2ccc(OC)cc2n1	u	5%	-5%	-28%	10%
COc1ccc(-c2c(C#N)c(SCC(=O)Nc3ccccc3)nc3c2CCCC3)cc1	u	x	4%	26µM*	x
Cc1nc(Nc2ccc(Cl)cc2)c2nnn(Cc3ccccc3)c2n1	u	8%	-1%	u	0%
CCc1cccc(CC)c1NS(=O)(=O)c1ccc2c(c1)CCN2C(=O)C1CC1	-28%	1%	x	u	-5%
CN(C)CCN(C(=O)C1CCN(S(=O)(=O)c2cccs2)CC1)c1nc2c(F)cccc2s1	-25%	x	1%	-19%	0%
CC[n+]1c(/C=C(/C)SC)sc2ccccc21	5.2µM*	0%	-2%	4.6µM*	3%
CCOc1ccc(-c2c(C(=O)N/N=C/c3cccnc3)nnn2-c2nonc2N)cc1	0%	0%	8%	-19%	50µM*
SMILES	TDP1 cell noCPT	miR-21 act	uPA generation	DT40 TDP1 CPT	TDP1 block
CC(C)C(=O)Nc1ccccc1Cc1ccccc1	0%	-3%	-6%	4%	6%
Cc1ccc(Cl)cc1Nc1nn2c(=O)c3ccc(C(=O)N4CCCC(C)C4)cc3nc2s1 (stereo unspecified)	u	-1%	x	u	1%
CCOc1ccc(NC(=O)C(=O)NCCc2csc(-c3ccc(C(F)(F)F)cc3)n2)cc1	1%	-3%	x	3%	4%
COc1ccc(C(=O)NCC2Cc3cc(F)cc(-c4cncnc4)c3O2)cc1 (stereo unspecified)	-30%	x	x	-13%	x
COc1ccc(N2CCN(C(=O)CSc3nnc4n3C(C)(C)Cc3ccccc3-4)CC2)cc1	21µM*	17%	x	u	-1%
Cc1ccccc1C(=O)Nc1c(C(=O)N(CCN(C)C)Cc2ccco2)oc2ccccc12	u	-1%	-18%	u	4%
CCN(CC)C(=O)c1cccc(-c2csc(C(O)c3ccc(F)c(OC)c3)n2)c1 (stereo unspecified)	16µM*	x	x	18µM*	x
CCn1c2ccccc2c2cc(NC(=O)COc3cc(C)c(Cl)c(C)c3)ccc21	2%	0%	x	-9%	2%
Cc1cc(C)nc(N(C#N)S(=O)(=O)c2ccccc2)n1	2%	-1%	4%	-2%	4%
O=C(O)CCCN1C(=O)/C(=C\C(Cl)=C\c2ccccc2)SC1=S	21µM*	u	5µM*	18µM*	x
O=C1C(=O)N(CCN2CCOCC2)C(c2ccc(Cl)c(Cl)c2)/C1=C(/O)c1ccc2c(c1)OCO2 (stereo unspecified)	-16%	-5%	-1%	u	4%
CCCNC(=O)c1cc(C2CCCCN2S(=O)(=O)c2ccc(OC)cc2)on1 (stereo unspecified)	u	x	x	-38%	x
COc1ccc(-c2noc(N3CCC(C(=O)N(C)c4cc(Cl)ccc4OC)CC3)n2)cc1	u	0%	x	16µM*	-3%
CC(C)CCNC(=O)c1cccc(Nc2nc3ccccc3n3nnnc23)c1	18µM*	1%	x	21µM*	0%
COc1ccc(-c2csc(C(O)c3ccc(F)c(F)c3)n2)cn1 (stereo unspecified)	-24%	x	x	-3%	x
Cc1ccccc1C(=O)Nc1cccc(NC(=O)c2ccc(F)cc2)c1	u	5%	-1%	-18%	x
CCC(=O)N1CCc2cc(S(=O)(=O)NC(Cc3ccccc3)C(=O)Nc3ccc(C)cc3)ccc21 (stereo unspecified)	u	-2%	x	16µM*	2%
CCc1nc2ccccc2n(CCOCCn2c(=O)c(CC)nc3ccccc32)c1=O	-12%	3%	-12%	0%	4%
COc1ccc(CNC(=O)CNC(=O)c2ccc(C(C)(C)C)cc2)cc1OC	-24%	1%	24%	-13%	x
Cc1nc2c(nnn2Cc2ccccc2)c(=O)[nH]1	u	1%	4%	23µM*	-5%
CC(C)N1C(=O)/C(=C/c2nc3ccccc3c(=O)n2-c2ccccc2)c2ccccc21	23µM*	-3%	-9%	21µM*	8%
